Here are results for seven sequences from the supplement of paper PMC6555819.

Holding throughout (assay): PBM binding z-score (relative to random genomic background probes); higher = stronger binding; sequences stand for … in GC…GCGATTGACAGCGTAGAATGAAGG
The test system of assay [1] is PPARg:RXRa DBDmut IVT, anti-RXR (DBD mutation: RXRa K156A/R161A, NR concentration 270 nM, RXRa partner concentration 90 nM). An outline of the steps:
(§1)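 For binding z-scores, the reference was random background probes on custom Agilent 4×180K protein-binding microarrays. These arrays were incubated 1 h with ligand-free nuclear receptor dimers in PBS pH 7.4, 2% milk, 0.02% Triton X-100, 1 mM DTT, 0.2 mg/mL BSA and 0.4 mg/ml salmon testes DNA. Fluorescence was scanned after antibody detection of each partner (one per run) and regression-normalized.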

The test system of assay [2] is PPARg:RXRa IVT, anti-PPARg (NR concentration 270 nM, RXRa partner concentration 90 nM). In outline:
as §1

For assay [3], the system named is PPARg DBDmut:RXRa IVT, anti-PPARg (DBD mutation: PPARg1 K132A/R137A, NR concentration 270 nM, RXRa partner concentration 90 nM). An outline of the steps: as §1
Assay [4] has as its system PPARg DBDmut IVT, anti-PPARg (DBD mutation: PPARg1 K132A/R137A, NR concentration 270 nM). An outline of the steps:
as §1

The subject of assay [5] is PPARg homodimer (NR concentration 180 nM). In outline: as §1
Assay [6] concerns PXR:RXRa (NR concentration 270 nM, RXRa partner concentration 90 nM). In outline:
as §1

Assay [7] has as its system PXR homodimer (NR concentration 270 nM). An outline of the steps:
as §1

The test system of assay [8] is RARa:RXR (NR concentration 270 nM, RXRa partner concentration 90 nM). An outline of the steps:
as §1

The subject of assay [9] is RARa homodimer (NR concentration 270 nM). An outline of the steps: as §1
The subject of assay [10] is RARb:RXRa (NR concentration 270 nM, RXRa partner concentration 90 nM). In outline: as §1
The subject of assay [11] is RARb homodimer (NR concentration 270 nM). An outline of the steps:
as §1

Assay [12] relates to RARg:RXRa (NR concentration 270 nM, RXRa partner concentration 90 nM). An outline of the steps:
as §1

Assay [13] concerns RARg homodimer (NR concentration 270 nM). An outline of the steps: as §1
For assay [14], the system named is RXRa DBDmut IVT, anti-RXR (DBD mutation: RXRa K156A/R161A, NR concentration 90 nM). In outline:
as §1

Assay [15] relates to RXRa homodimer (NR concentration 180 nM). In outline: as §1
The subject of assay [16] is THRa:RXRa (NR concentration 90 nM, RXRa partner concentration 90 nM). In outline: as §1
For assay [17], the system named is THRa homodimer (NR concentration 90 nM). An outline of the steps: as §1
Assay [18] has as its system VDR homodimer (NR concentration 270 nM). An outline of the steps:
as §1

With ACTAGCAGGCCAAGTTTGGGTCACTCTAACAAAG, the PBM binding z-score in assay [1] is 0.86; in [2], 1.15; in assay [3] it was -0.869; in assay [4], -1.06; in assay [5], 0.634; in assay [6] it was 0.8. For the same sequence, the PBM binding z-score in assay [7] is -0.149; in [8], 1.57; in [9] it was -0.645; in assay [10] it was 1.91; in assay [11], 2.06; in [12], 2.24. In addition, the PBM binding z-score in assay [13] is 1.6; in assay [14], -0.0163; in assay [15] it was 0.429; in [16], 2.39; in assay [17], 1.06; in assay [18], 0.209.

With CCTACTGGGCCAAAAAGGTCAATGATGCCGATAA, the PBM binding z-score in assay [1] was 3.37; in [2] it was 4.64; in assay [3], 0.0987; in assay [4], -0.775; in assay [5] it was 2.6; in assay [6] it was 3.47. The PBM binding z-score is 0.909 in assay [7]; 3.89 in assay [8]; 0.262 in assay [9]; 4 in assay [10]; 4.77 in assay [11]; 4.33 in assay [12]. For the same sequence, the PBM binding z-score in [13] is 4.09; in assay [14], -0.0473; in assay [15], 4.06; in assay [16] it was 3.06; in [17] it was 0.77; in assay [18], 0.956.

In the case of CAGCCTATGTCAGGGCCAGTATAGGAGGAACGTT, the PBM binding z-score in [1] was -0.717; in assay [2], -0.807; in [3], -1.25; in assay [4] it was -0.192; in assay [5], -0.0188; in assay [6] it was -0.63. Moreover, the PBM binding z-score in assay [7] was -0.46; in assay [8], -0.507; in assay [9], -0.292; in assay [10] it was 0.105; in assay [11] it was 0.243; in [12] it was 0.116. Moreover, the PBM binding z-score in [13] was 0.219; in [14], -0.685; in [15] it was -0.248; in assay [16], -0.329; in assay [17], -0.168; in assay [18], -0.529.

In the case of CCATACGGGTCAAGGTTATAGCACGGGTGGTACG, the PBM binding z-score in [1] is 1.2; in assay [2], 3.15; in assay [3], 0.543; in [4], -0.539; in assay [5] it was 2.1; in [6], 3.06. Further, the PBM binding z-score was 0.247 in [7]; 3.82 in assay [8]; 0.795 in [9]; 4.1 in assay [10]; 3.43 in [11]; 4.7 in assay [12]. Moreover, the PBM binding z-score stood at 4.33 in assay [13]; 0.452 in assay [14]; 4.65 in assay [15]; 2.85 in [16]; 0.691 in [17]; 1.15 in [18].

In the case of TCTTGTAGATCAGCCGGTTAAGAAAGCTGGCCAA, the PBM binding z-score is 1.7 in assay [1]; -0.0533 in assay [2]; -0.491 in assay [3]; 0.198 in assay [4]; -0.81 in assay [5]; -0.0108 in assay [6]. The PBM binding z-score in assay [7] was -0.447; in assay [8] it was 0.0162; in assay [9], -0.458; in [10] it was -0.316; in [11], -0.307; in assay [12], -0.542. The PBM binding z-score in assay [13] was -0.822; in [14], 0.73; in assay [15] it was -0.222; in assay [16], -0.482; in assay [17] it was -0.883; in assay [18], -0.659.

With GCGAGTTGGTCAGTAAAAGGTCACACACCGGTCG, the PBM binding z-score in [1] was 0.617; in assay [2], 2.26; in assay [3] it was 0.948; in assay [4], -0.184; in assay [5], 4.06; in [6], 5.14. In addition, the PBM binding z-score in assay [7] is 1.31; in assay [8], 5.93; in [9], 2.5; in assay [10], 4.33; in [11] it was 5.05; in assay [12], 5.52. Also, the PBM binding z-score in assay [13] worked out at 4.95; in [14] it was 1.34; in assay [15], 5.54; in assay [16], 3.47; in assay [17], 1.74; in [18], 2.27.

Turning to CCTACTGGGCCACAAAGGTCATTGATGCCGATAA, the PBM binding z-score in [1] is 4.98; in assay [2], 5.53; in assay [3], 0.0367; in assay [4], -0.795; in assay [5] it was 3.95; in assay [6], 5.34. The PBM binding z-score in assay [7] was 5.11; in assay [8], 5.76; in [9] it was 1.78; in assay [10], 4.2; in [11], 4.64; in [12], 5.33. Further, the PBM binding z-score in assay [13] is 4.68; in assay [14], 1.13; in [15] it was 6.32; in assay [16] it was 3.38; in assay [17], 0.818; in assay [18], 3.31.
